Measured values from ChEMBL document CHEMBL4513216, “Probing the Open Global Health Chemical Diversity Library for Multistage-Active Starting Points for Next-Generation Antimalarials” (ACS Infect Dis, 2020).
Among all 65,000 compounds or so, about 2,100 (3.2%) showed an effect of 50% or more. The median lay at about -52%. The sample holds strong results, similar compounds and a random draw of the others, so the mix is not that of the screen.

tested on: Plasmodium falciparum; assay: Screen against P. falciparum Asexual Blood Stage (ABS), at 5uM; format: functional, Dd2; settings: tested at 5 uM

Compound	INHIBITION
OCC1CCCCN1c1ccc(-c2nc(-c3ccccc3F)no2)cn1 (centres undefined)	75.5%
Cc1cnc(N2CCC3(CCCCN3C)C2)nc1 (centres undefined)	-23.5%
Cc1cc(NCCN)nc(-c2ccccc2O)n1	79.2%
CCc1noc(CN2CCOC3(CCCC3)C2)n1	-159%
Cc1nc(CC(=O)N2CCCC(N(C)Cc3ccccc3)C2)cs1 (centres undefined)	-55.85%
CN(C)CCNC(=O)CCn1ncc2c(Cl)cccc21	71%
CCCC12CN3CC(C)(CN(C1)C3c1[nH]c(=O)[nH]c(=O)c1C)C2=O (centres undefined)	-167%
Cc1nc(C2CCN(C)CC2)cc(N2CCOc3ccc(Cl)cc3C2)n1	70.7%
CN1CCCC(Cc2nccnc2Cl)CC1 (centres undefined)	5.74%
Cc1noc(C)c1CN(Cc1cccnc1)C1CN2CCC1CC2 (centres undefined)	-110%
CC(CNS(=O)(=O)c1cccc(Cl)c1)N1CCN(C)CC1 (centres undefined)	78%
CCC1CCCN(Cc2nc(N)c3ccccc3n2)C1 (centres undefined)	74%
CCc1cc(CN(C)C(=O)CN2CC(Cc3ccccc3)CC2=O)on1 (centres undefined)	-126%
CCN(CC)C(CNC(=O)c1c(C)noc1C(C)C)c1ccsc1 (centres undefined)	78.7%
O=C(C1CCC1)N1C[C@H]2CNC[C@H]2C1	-30.2%
Cc1nn(-c2ccccn2)c2c1C(c1cnn(C)c1)SCC(=O)N2 (centres undefined)	-90.8%
O=C(C1CCN(S(=O)(=O)N2CCCC2)CC1)N1CCC2(CC1)OCCO2	-133%
COc1ccc(F)cc1CN1CCC(O)(CN2CCCCC2)C1 (centres undefined)	70.9%
O=C1[C@H]2CN(Cc3ccccc3)C[C@H]2CN1c1cncnc1	-76.5%
CCOC(=O)N1CCC2(CCNC2)C1 (centres undefined)	-85.4%
O=C(C1CCC1)N1CCC2(CC1)CNCCO2	-16.3%
CCC(C)Oc1ccc(CNCCc2c[nH]cn2)cc1Cl (centres undefined)	91.9%
Cc1noc(C)c1CN1C(=O)[C@@H]2CC[C@H]1CN(Cc1nccs1)C2	-122%
O=C(Cc1ccc(F)cc1)N1C[C@H]2CCN[C@H]2C1	7.59%
Cc1ccc(N2CCC3(CN(CCO)CCC3(F)F)C2)nn1 (centres undefined)	-59.8%
Cc1cccc(CO[C@@H]2CC[C@H]3[C@H]2OCCN3Cc2ccoc2)n1	-50.4%

Compound	INHIBITION
CO[C@@H]1CCN(c2ncc(F)cn2)[C@@H]2CN(CC3CC3)C[C@@H]21	6.1%
CC(C)(C)n1ncc2c1NC(=O)CSC2c1ccc2c(c1)OCO2 (centres undefined)	-138%
CCCN1C(=O)C2(CCCCC2)NC1c1cn(C)c(=O)n(C)c1=O (centres undefined)	-5.44%
CCN1C(=O)C2(CCCCC2)NC12CCSCC2	-40%
CC(C)N(C)Cc1cncc2c1CCN(Cc1ccoc1)C2	-19.3%
Cn1ccc(CN2CCOCC23CCNCC3)n1	-75.7%
Cc1ccc(-c2ccc(C3CNCCO3)nc2)cc1 (centres undefined)	83.5%
CCOc1ccc(CNCCCn2ccnc2)cc1Br	80.1%
CC(=O)c1cc(CC(=O)N2CCN(CCOc3ccccc3)CC2)cs1	7.62%
CC(C)=CCN1C[C@@H]2CC[C@H]1CN(C(=O)Cc1c(C)[nH]c(C)nc1=O)C2	-28.2%
CC1(C)CC(N(Cc2ccccc2)Cc2ncc[nH]2)CC(C)(C)N1	70.3%
CCC(O)Cn1cc(C2=CCN(Cc3cc(O)nc(C)n3)CC2)cn1 (centres undefined)	-24.6%
COc1ccc(CN2C[C@@H]3COC[C@@H](N4CCN(C)CC4)[C@@H]3C2)cc1	73.9%
O=C(NCC1CC1)[C@H]1C[C@@H]2[C@@H](C1)OCCN2Cc1cccnc1	-29.4%
Cc1cccc(CN2C(=O)C[C@H]3[C@@H]2CCN3Cc2ccccn2)n1	-22.5%
CC[C@H](C)[C@@H](CO)NC(C)Cc1ccc(F)cc1 (some centres undefined)	41.2%
COc1ncccc1CN1CC[C@H]2O[C@H](c3nnc(C)o3)CC[C@H]21	-73.1%
Cc1cc(C)nc(Nc2ccc(C3CCCCN3)cn2)n1 (centres undefined)	-64.1%
CSC(C)CCN1CCC(n2cc(C3CCCCC3)nn2)CC1 (centres undefined)	78.4%
CCNC(=O)NC[C@H]1C[C@@H]2CCN1C[C@@H]2c1cc(-c2cccs2)nn1C	-58.2%
CC1(C)C(C(=O)NCCC2CN(Cc3c[nH]cn3)CCO2)C1(C)C (centres undefined)	-64.7%
O=S(=O)(c1ccc(Cl)cc1)N1C[C@@H]2CCN[C@@H]2C1	82%
Cc1oncc1C(=O)N[C@@H]1CN(C2CCC2)C[C@@H]2CCCO[C@@H]21	-114%
CC(C)N(C)Cc1cncc2c1CCN(CC(=O)N(C)C)C2	-31.3%
c1cnc(N2CC[C@@H]3CN(Cc4ccncc4)CCO[C@@H]3C2)nc1	-103%
O=C1CSC(c2ccccc2)c2c(n(C3CCOCC3)[nH]c2=O)N1 (centres undefined)	-34.2%

Compound	INHIBITION
Cc1noc(C)c1CN1CC[C@H]2C[C@@H](c3ccncn3)O[C@@H]2C1	-98.1%
c1cnc(N2CCCC3(CCN(CC4CCC4)C3)C2)nc1 (centres undefined)	53.9%
Cc1cc(NC(=O)NC2CCN(C(C)C)CC2)c2ncccc2c1	79.7%
Cc1c(C(C)NCC2CCCC2)cnn1-c1ccc(F)cc1F (centres undefined)	71.9%
Cc1cccc(CN2CC[C@@H]3[C@@H]2CCN3Cc2cccs2)n1	29.9%
c1cnc(N2CCN3C[C@H](Oc4cncnc4)C[C@H]3C2)nc1	-102%
Cn1cc(C2=CCN(CCCOc3ccc(C(N)=O)cc3)CC2)cn1	-64.5%
c1cncc(OC[C@@H]2CC[C@H]3[C@H](CCN3Cc3cccs3)O2)c1	-15.5%
c1ccc(OC[C@]23COC[C@H]2CN(Cc2ccoc2)C3)nc1	15.8%
CCN1CCC2(COCc3c(C)nc(N4CCOCC4)nc32)C1 (centres undefined)	-129%
CN(C)CCN1CCCC12CCCN(C(=O)c1cccnc1)C2 (centres undefined)	-10.1%
c1cnc(N2CCC3(CC2)CN(CC2CC2)c2ccccc23)nc1	86.3%
O=C1CO[C@H]2CN(Cc3cccnc3)C[C@H]2N1	-119%
COc1ccccc1OCCCN(C)c1cc(C)nc(N)n1	73.5%
COCCO[C@H]1COCCN(C2CCN(C)CC2)C1	-110%
COc1ccccc1C1SCC(=O)Nc2c1c(=O)[nH]n2C1CCOCC1 (centres undefined)	-116%
O=C1NC2(CCNCC2)CC1c1ccccc1 (centres undefined)	-129%
CN1CC=C(c2noc(CCC(=O)N3CCc4ccccc4C3)n2)CC1	-27.1%
CCC(C)N1CCc2nc(N3CCCC3)nc(NC(C)C)c2C1 (centres undefined)	78%
Cc1ccccc1C1(C(=O)NCCN2CCC(C)CC2)CCOCC1	85.3%
Cc1ccc2c(c1)CN(C(=O)c1cccs1)C(CN(C)C)CO2 (centres undefined)	77.3%
OC(CNCc1ccccc1C(F)(F)F)c1ccccc1 (centres undefined)	82.4%
Cc1nccc([C@@H]2C[C@@H]3CCN(Cc4ccco4)C[C@H]3O2)n1	-17.2%
COC(=O)NCCC(=O)NC(C)Cc1cccc(Br)c1 (centres undefined)	-15.7%
CCOc1cccc(C(C)NC(=O)N2CCC3(CC2)OCCO3)c1 (centres undefined)	-117%
Cc1cc(N2CCCN(CCc3ccccc3)CC2)ccn1	87%

Compound	INHIBITION
Cc1ccc(C(=O)N2C[C@@H]3CCN(C(C)C)C[C@@H]3C2)cn1	-25%
COc1cccc(CN2CCC(c3nn(CCN)c4nccnc34)C2)c1 (centres undefined)	89.1%
Cc1cn2c(n1)C(CNCC1=Cc3cc(Cl)ccc3OC1)CCC2 (centres undefined)	88.2%
CC1CCN(CC(=O)N(Cc2ccccc2)Cc2nccs2)C1=O (centres undefined)	-96.3%
CC[C@H]1CN2CC[C@H]1C[C@@H]2CNCc1ccc(OC(F)(F)F)cc1	85.7%
CN1C[C@@H]2C[C@H](C(=O)Nc3cccnc3)[C@H](C1)O2	-69.3%
Cc1cc(CN2CCN(C(=O)Cc3ccccc3F)CC2)on1	-206%
CN1C(=O)C2(CCN(CCO)C2)c2ccccc21 (centres undefined)	-143%
CCc1cc(N2CCC(NC3CN4CCC3CC4)CC2)nc(N(C)C)n1 (centres undefined)	-25.1%
Cc1ccc(N2CCN(C)c3ncccc3C2)nn1	-27.9%
O=C(Nc1cccnc1)[C@H]1CN(Cc2nccs2)C[C@H]2OCC[C@@H]12	-93.3%
CCC(O)CN1CCN(C(=O)Cc2ccccc2Cl)CC1 (centres undefined)	-113%
O=C(O)[C@@H]1CN(CC(=O)N2CCCCC2)C[C@H]1c1ccc(F)cc1	-140%
COc1ccc2c(c1)c(C(=O)Nc1n[nH]c(C(C)C)n1)cn2C(C)C	22.8%
Cc1ccc(CC(=O)N2CCN(C(C)c3ccccc3F)CC2)cn1 (centres undefined)	-146%
N#Cc1cccc(OC23CCCN(CC2)C3)c1 (centres undefined)	-31.3%
OCCN1CCCC(c2cccc(-c3ccccc3F)n2)C1 (centres undefined)	83.4%
COCCN1CCC2(COCc3cnc(N4CCOCC4)nc32)C1 (centres undefined)	-18.1%
Cc1cc(CN2C[C@@H]3COC[C@H](C(=O)N4CCCCO4)[C@@H]3C2)no1	-158%
COCCN1CC[C@H]2OCC[C@@H](C(=O)Nc3cccnc3)[C@@H]2C1	-67.2%
c1cc(CN2CCOCC3(CCNCC3)C2)ccn1	-114%
CC(C)CCNc1c(C#N)c2c(c3nncn13)CN(C)CC2	-35.1%
O=S(=O)(c1ccccc1)N1C[C@@H]2CCN[C@@H]2C1	24.4%
CCc1ccc(CN2CCN(C)c3ncccc3C2)o1	-114%
Cc1cc(CN2CCC(CNS(=O)(=O)c3ccc(C)s3)CC2)c(C)o1	87.7%
Cc1nc(C2(NCC(=O)NC(=O)NCc3cccs3)CCCCC2)no1	-111%
